# Assays:
# Test in all cases: SPOT peptide array binding signal intensity (averaged, normalized) (arbitrary units (background-subtracted, floor 0; scale differs between SH3 domains)); higher = stronger binding of the SH3 domain to the peptide
# AgAbp1 = target: AgAbp1
# Outline: (§1)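 To measure binding, SH3 domains from four yeast species were fused to GST, expressed in E. coli BL21(DE3) and purified on glutathione Sepharose. Each domain was incubated at 10 μg/ml overnight at 4°C on cellulose membranes with synthetic 15-mer peptides whose cysteines were replaced by serines. Anti-GST antibody, an HRP anti-mouse secondary and luminol were used for detection, and images were quantified with Genespotter. Reported binding signal is normalized, background-subtracted spot intensity averaged over replicates, in arbitrary units that differ between domains.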
# AgBbc1 = target: AgBbc1
# Outline: as §1
# AgBem1-D1 = target: AgBem1-D1
# Outline: as §1
# AgBzz1-D1 = target: AgBzz1-D1
# Outline: as §1
# AgBzz1-D2 = target: AgBzz1-D2
# Outline: as §1
# AgCyk3 = target: AgCyk3
# Outline: as §1
# AgFus1 = target: AgFus1
# Outline: as §1
# AgHof1 = target: AgHof1
# Outline: as §1
# AgHse1 = target: AgHse1
# Outline: as §1
# AgLsb1 = target: AgLsb1
# Outline: as §1
# AgLsb4 = target: AgLsb4
# Outline: as §1
# AgMyo5 = target: AgMyo5
# Outline: as §1
# AgNbp2 = target: AgNbp2
# Outline: as §1
# AgRvs167 = target: AgRvs167
# Outline: as §1
# AgSho1 = target: AgSho1
# Outline: as §1
# AgSla1-D1-D2 = target: AgSla1-D1-D2
# Outline: as §1
# AgSla1-D3 = target: AgSla1-D3
# Outline: as §1
# CaAbp1-D1 = target: CaAbp1-D1
# Outline: as §1
# CaAbp1-D2 = target: CaAbp1-D2
# Outline: as §1
# CaBbc1 = target: CaBbc1
# Outline: as §1
# CaBem1-D1 = target: CaBem1-D1
# Outline: as §1
# CaBzz1-D1 = target: CaBzz1-D1
# Outline: as §1
# CaBzz1-D2 = target: CaBzz1-D2
# Outline: as §1
# CaCyk3 = target: CaCyk3
# Outline: as §1
# CaFus1 = target: CaFus1
# Outline: as §1
# CaHof1 = target: CaHof1
# Outline: as §1
# CaHse1 = target: CaHse1
# Outline: as §1
# CaLsb1 = target: CaLsb1
# Outline: as §1
# CaLsb4 = target: CaLsb4
# Outline: as §1
# CaMyo5 = target: CaMyo5
# Outline: as §1
# CaNbp2 = target: CaNbp2
# Outline: as §1
# CaRvs167 = target: CaRvs167
# Outline: as §1
# CaRvs167-3 = target: CaRvs167-3
# Outline: as §1
# CaSho1 = target: CaSho1
# Outline: as §1
# CaSla1-D1-D2 = target: CaSla1-D1-D2
# Outline: as §1
# CaSla1-D3 = target: CaSla1-D3
# Outline: as §1
# ScAbp1 = target: ScAbp1
# Outline: as §1
# ScBbc1 = target: ScBbc1
# Outline: as §1
# ScBem1-D1 = target: ScBem1-D1
# Outline: as §1
# ScBzz1-D1 = target: ScBzz1-D1
# Outline: as §1
# ScBzz1-D2 = target: ScBzz1-D2
# Outline: as §1
# ScCyk3 = target: ScCyk3
# Outline: as §1
# ScFus1 = target: ScFus1
# Outline: as §1
# ScHof1 = target: ScHof1
# Outline: as §1
# ScHse1 = target: ScHse1
# Outline: as §1
# ScLsb1 = target: ScLsb1
# Outline: as §1
# ScLsb2 = target: ScLsb2
# Outline: as §1
# ScLsb3 = target: ScLsb3
# Outline: as §1
# ScLsb4 = target: ScLsb4
# Outline: as §1
# ScMyo3 = target: ScMyo3
# Outline: as §1
# ScMyo5 = target: ScMyo5
# Outline: as §1
# ScNbp2 = target: ScNbp2
# Outline: as §1
# ScPex13 = target: ScPex13
# Outline: as §1
# ScRvs167 = target: ScRvs167
# Outline: as §1
# ScSho1 = target: ScSho1
# Outline: as §1
# ScSla1-D1-D2 = target: ScSla1-D1-D2
# Outline: as §1
# ScSla1-D3 = target: ScSla1-D3
# Outline: as §1
# SpAbp1-D1 = target: SpAbp1-D1
# Outline: as §1
# SpBbc1 = target: SpBbc1
# Outline: as §1
# SpBzz1-D1 = target: SpBzz1-D1
# Outline: as §1
# SpBzz1-D2 = target: SpBzz1-D2
# Outline: as §1
# SpCyk3 = target: SpCyk3
# Outline: as §1
# SpHof1 = target: SpHof1
# Outline: as §1
# SpHof1-2 = target: SpHof1-2
# Outline: as §1
# SpHof1-3 = target: SpHof1-3
# Outline: as §1
# SpHse1 = target: SpHse1
# Outline: as §1
# SpLsb1 = target: SpLsb1
# Outline: as §1
# SpLsb4 = target: SpLsb4
# Outline: as §1
# SpMyo1 = target: SpMyo1
# Outline: as §1
# SpNbp2 = target: SpNbp2
# Outline: as §1
# SpPex13 = target: SpPex13
# Outline: as §1
# SpRvs167 = target: SpRvs167
# Outline: as §1
# SpSla1-D1-D2 = target: SpSla1-D1-D2
# Outline: as §1
# SpSla1-D3 = target: SpSla1-D3
# Outline: as §1
binder,measurement,setting,value
RPVPRRPSQPLNTLS,SPOT peptide array binding signal intensity,AgAbp1,306
same,SPOT peptide array binding signal intensity,AgBbc1,801
same,SPOT peptide array binding signal intensity,AgBem1-D1,68.5
same,SPOT peptide array binding signal intensity,AgBzz1-D1,100
same,SPOT peptide array binding signal intensity,AgBzz1-D2,89
same,SPOT peptide array binding signal intensity,AgCyk3,1.25
same,SPOT peptide array binding signal intensity,AgFus1,24
same,SPOT peptide array binding signal intensity,AgHof1,32.8
same,SPOT peptide array binding signal intensity,AgHse1,67.5
same,SPOT peptide array binding signal intensity,AgLsb1,94.8
same,SPOT peptide array binding signal intensity,AgLsb4,2090
same,SPOT peptide array binding signal intensity,AgMyo5,≤ 0
same,SPOT peptide array binding signal intensity,AgNbp2,2250
same,SPOT peptide array binding signal intensity,AgRvs167,182
same,SPOT peptide array binding signal intensity,AgSho1,12.8
same,SPOT peptide array binding signal intensity,AgSla1-D1-D2,17
same,SPOT peptide array binding signal intensity,AgSla1-D3,7.12
same,SPOT peptide array binding signal intensity,CaAbp1-D1,456
same,SPOT peptide array binding signal intensity,CaAbp1-D2,805
same,SPOT peptide array binding signal intensity,CaBbc1,1900
same,SPOT peptide array binding signal intensity,CaBem1-D1,34
same,SPOT peptide array binding signal intensity,CaBzz1-D1,388
same,SPOT peptide array binding signal intensity,CaBzz1-D2,189
same,SPOT peptide array binding signal intensity,CaCyk3,413
same,SPOT peptide array binding signal intensity,CaFus1,141
same,SPOT peptide array binding signal intensity,CaHof1,0.25
same,SPOT peptide array binding signal intensity,CaHse1,56.1
same,SPOT peptide array binding signal intensity,CaLsb1,1.25
same,SPOT peptide array binding signal intensity,CaLsb4,2000
same,SPOT peptide array binding signal intensity,CaMyo5,8
KMSRSPPRPPSLKII,SPOT peptide array binding signal intensity,AgAbp1,329
same,SPOT peptide array binding signal intensity,AgBbc1,145
same,SPOT peptide array binding signal intensity,AgBem1-D1,707
same,SPOT peptide array binding signal intensity,AgBzz1-D1,85.5
same,SPOT peptide array binding signal intensity,AgBzz1-D2,35
same,SPOT peptide array binding signal intensity,AgCyk3,4
same,SPOT peptide array binding signal intensity,AgFus1,180
same,SPOT peptide array binding signal intensity,AgHof1,17
same,SPOT peptide array binding signal intensity,AgHse1,99
same,SPOT peptide array binding signal intensity,AgLsb1,20
same,SPOT peptide array binding signal intensity,AgLsb4,≤ 0
same,SPOT peptide array binding signal intensity,AgMyo5,10.5
same,SPOT peptide array binding signal intensity,AgNbp2,1350
same,SPOT peptide array binding signal intensity,AgRvs167,4.5
same,SPOT peptide array binding signal intensity,AgSho1,228
same,SPOT peptide array binding signal intensity,AgSla1-D1-D2,25
same,SPOT peptide array binding signal intensity,AgSla1-D3,9.25
same,SPOT peptide array binding signal intensity,CaAbp1-D1,734
same,SPOT peptide array binding signal intensity,CaAbp1-D2,1170
same,SPOT peptide array binding signal intensity,CaBbc1,564
same,SPOT peptide array binding signal intensity,CaBem1-D1,83
same,SPOT peptide array binding signal intensity,CaBzz1-D1,1880
same,SPOT peptide array binding signal intensity,CaBzz1-D2,466
same,SPOT peptide array binding signal intensity,CaCyk3,36
same,SPOT peptide array binding signal intensity,CaFus1,974
same,SPOT peptide array binding signal intensity,CaHof1,0.5
same,SPOT peptide array binding signal intensity,CaHse1,58.5
same,SPOT peptide array binding signal intensity,CaLsb1,2.5
same,SPOT peptide array binding signal intensity,CaLsb4,588
same,SPOT peptide array binding signal intensity,CaMyo5,44.5
same,SPOT peptide array binding signal intensity,CaNbp2,1320
same,SPOT peptide array binding signal intensity,CaRvs167,68
same,SPOT peptide array binding signal intensity,CaRvs167-3,≤ 0
same,SPOT peptide array binding signal intensity,CaSho1,939
same,SPOT peptide array binding signal intensity,CaSla1-D1-D2,337
same,SPOT peptide array binding signal intensity,CaSla1-D3,258
same,SPOT peptide array binding signal intensity,ScAbp1,178
same,SPOT peptide array binding signal intensity,ScBbc1,69.5
same,SPOT peptide array binding signal intensity,ScBem1-D1,8
same,SPOT peptide array binding signal intensity,ScBzz1-D1,57
same,SPOT peptide array binding signal intensity,ScBzz1-D2,25.5
same,SPOT peptide array binding signal intensity,ScCyk3,5
same,SPOT peptide array binding signal intensity,ScFus1,463
same,SPOT peptide array binding signal intensity,ScHof1,0.75
same,SPOT peptide array binding signal intensity,ScHse1,99.5
same,SPOT peptide array binding signal intensity,ScLsb1,39.8
same,SPOT peptide array binding signal intensity,ScLsb2,18
same,SPOT peptide array binding signal intensity,ScLsb3,742
same,SPOT peptide array binding signal intensity,ScLsb4,142
same,SPOT peptide array binding signal intensity,ScMyo3,142
same,SPOT peptide array binding signal intensity,ScMyo5,47.2
same,SPOT peptide array binding signal intensity,ScNbp2,2300
same,SPOT peptide array binding signal intensity,ScPex13,464
same,SPOT peptide array binding signal intensity,ScRvs167,123
same,SPOT peptide array binding signal intensity,ScSho1,634
same,SPOT peptide array binding signal intensity,ScSla1-D1-D2,653
same,SPOT peptide array binding signal intensity,ScSla1-D3,270
same,SPOT peptide array binding signal intensity,SpAbp1-D1,177
same,SPOT peptide array binding signal intensity,SpBbc1,6.75
same,SPOT peptide array binding signal intensity,SpBzz1-D1,1270
same,SPOT peptide array binding signal intensity,SpBzz1-D2,79.2
same,SPOT peptide array binding signal intensity,SpCyk3,9
same,SPOT peptide array binding signal intensity,SpHof1,19.5
same,SPOT peptide array binding signal intensity,SpHof1-2,27
same,SPOT peptide array binding signal intensity,SpHof1-3,139
same,SPOT peptide array binding signal intensity,SpHse1,70
same,SPOT peptide array binding signal intensity,SpLsb1,9.75
same,SPOT peptide array binding signal intensity,SpLsb4,1060
same,SPOT peptide array binding signal intensity,SpMyo1,224
same,SPOT peptide array binding signal intensity,SpNbp2,146
same,SPOT peptide array binding signal intensity,SpPex13,17
same,SPOT peptide array binding signal intensity,SpRvs167,92.3
same,SPOT peptide array binding signal intensity,SpSla1-D1-D2,17
same,SPOT peptide array binding signal intensity,SpSla1-D3,138
